These results are taken from PubChem BioAssay (NCATS).

In assay [1] the target is Lysosomal acid glucosylceramidase (Homo sapiens) (UniProt P04062). Nature of the assay: Glucocerebrosidase-p2 (AID 348; in the data active = potency below about 10 µM; also: potency is read from the fitted curve at half-maximal effect). Particulars: purified GBA, blue fluorogenic substrate, 40 min. In outline: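 Normal human glucocerebrosidase (0.2 nM) with blue fluorogenic substrate (80 uM final) in citrate/phosphate pH 5.9 with 10mM sodium taurocholate, 0.01% tween-20; 40 min RT, NaOH/glycine stop; fluorescence Ex 365/Em 440; AC50 from a titration from 0.6 nM upwards.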
Sequence of Lysosomal acid glucosylceramidase (Homo sapiens) (P04062 whole entry, looked up): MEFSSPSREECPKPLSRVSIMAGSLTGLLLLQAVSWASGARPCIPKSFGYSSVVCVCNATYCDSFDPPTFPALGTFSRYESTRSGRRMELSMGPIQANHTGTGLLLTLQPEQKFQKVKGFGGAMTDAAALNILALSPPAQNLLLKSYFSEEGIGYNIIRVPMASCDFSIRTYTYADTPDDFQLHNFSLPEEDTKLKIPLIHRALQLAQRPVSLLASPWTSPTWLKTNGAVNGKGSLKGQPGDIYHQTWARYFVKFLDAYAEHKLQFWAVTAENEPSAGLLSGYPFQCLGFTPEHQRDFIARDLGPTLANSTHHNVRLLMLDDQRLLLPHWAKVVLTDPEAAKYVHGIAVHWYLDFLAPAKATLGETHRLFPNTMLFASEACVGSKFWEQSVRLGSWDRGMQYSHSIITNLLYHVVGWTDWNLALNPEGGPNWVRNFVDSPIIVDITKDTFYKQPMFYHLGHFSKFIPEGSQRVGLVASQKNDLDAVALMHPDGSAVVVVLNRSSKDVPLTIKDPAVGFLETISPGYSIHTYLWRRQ

A short description of assay [2]: AP1 Signaling Pathway (AID 357).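 Also: ME-180 reporter cells stimulated with EGF at its EC50 level; % is scaled to controls: 0 for no effect and ±100 for the full control effect.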 Particulars: ME-180 AP-1-bla reporter, EGF-induced, beta-lactamase ratio, 5 h; at 7.69 µM (top of the series) unless noted. In outline:
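Beta-lactamase reporter under AP-1 response element, ME-180 background. Stimulus: EC50 EGF. Compound exposure 5 h, 37 °C. Detection: CCF4, 2.5 h RT, 460/530 nm. Values: AC50 from titration.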

The nature of assay [3]: Stat Signaling Pathway (AID 446).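 Also: ME-180 cervical cancer cells given 40 pM IL-6 alongside compound; SIE-controlled beta-lactamase reporter measured as 460/530 nm FRET emission ratio; % is scaled to controls: 0 for no effect and ±100 for the full control effect.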 To be noted: ME-180 (cervical carcinoma) SIE beta-lactamase reporter, IL-6 stimulated, 5 h; at 7.69 µM (top of the series) unless noted. The essentials: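 Normalization used AC90 stimulation (300 pM IL-6) and AC90 inhibition (125 nM pan-JAK inhibitor at 40 pM IL-6). The underlying signal is SIE-driven beta-lactamase in ME-180 cells after 5 h IL-6 exposure with compound.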

Assay [4] has as its target Glucocorticoid receptor (Homo sapiens) (UniProt P04150). The assay can be described thus: GR-GFP Redistribution (AID 450;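 active = compounds whose dose series gives a full or clear partial fitted curve of increased nuclear translocation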; also: potency is read from the fitted curve at half-maximal effect). To be noted: U2OS GR-GFP nuclear translocation, laser cytometry, 2 h.
Assay [5] has the same target. Nature of the assay: GR-EFC Redistribution (AID 451; calls by dose curve; also: potency is read from the fitted curve at half-maximal effect). Particulars: CHO-K1 GR-EFC translocation, beta-gal luminescence, 2 h. The essentials: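 CHO-K1 cells stably expressing nuclear-localized β-gal enzyme acceptor and GR fused C-terminally to the enzyme donor fragment; ligand-driven nuclear translocation restores β-gal by complementation. Compounds titrated up to 46 uM final, 2 h at 37 °C; luminescence read.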

The target in assay [6] is Mitogen-activated protein kinase 10 (Mus musculus) (UniProt Q61831). Nature of the assay: JNK3 AlphaScreen Assay (AID 530).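 Also: kinase came from lysate of stimulated human HepG2 cells; signal reports phosphorylation of biotinylated GST-cJun 1-79 at Ser73 with 10 µM ATP; % is scaled to controls: 0 for no effect and ±100 for the full control effect.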 To be noted: JNK3 lysate, c-Jun phosphorylation; series mostly up to 11.4 µM. In outline:
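Phosphorylation of biotinylated GST-cJun(1-79) at Ser73 is measured by AlphaScreen proximity luminescence. Enzyme is JNK3 in HepG2 lysates activated with interleukin-1beta and tumor necrosis factor alpha; ATP is 10 uM final.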

Assay [7] deals with 3',5'-cyclic-AMP phosphodiesterase 4B (Homo sapiens) (UniProt Q07343). Nature of the assay: qHTS Assay for Inhibitors of PDE-IV (AID 607; active = well fitted activation curve with a large enough effect in the main read-out, with a control signal flat, not every such curve was filed as active; also: % of control where 0% means no effect). To be noted: HEK293 ACTOne CNG channel cells, membrane potential fluorescence; series mostly up to 22.9 µM. The essentials:
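HEK293 ACTOne cells with CNG channel (1000/well), endogenous PDE4; membrane potential dye, compounds up to 22.9 uM final. Fluorescence Ex 535/Em 590; RO 20-1724 (100 uM final) as reference.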
For orientation: Quantitative high-throughput screening tests each substance at several concentrations.

Assay [8] in a line: Confirmation and Secondary Assay for Modulators of Hemoglobin Beta Chain Splicing at IVS2 654 locus (AID 910; active = well fitted curve in the direction sought with a large enough effect; an effect the other way counts as inactive or inconclusive; also: % of control where 0% means no effect). Particulars: HeLa EGFP-654 splicing reporter, GFP fluorescence, 48 h; series mostly up to 38.3 µM. In outline:
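HeLa cells stably carrying EGFP interrupted by mutant beta-globin IVS2-654 intron (CMV-driven) were treated with compound for 2 days at 37C; corrected splicing was scored as total peak GFP intensity per well (488 nm excitation, 500-520 nm emission).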

Assay [9] can be described thus: Confirmation and Secondary Assay for Modulators of Hemoglobin Beta Chain Splicing at IVS2 705 locus (AID 930; active = well fitted curve in the direction sought with a large enough effect; an effect the other way counts as inactive or inconclusive; also: % of control where 0% means no effect). Particulars: HeLa EGFP-705 splicing reporter, GFP fluorescence, 48 h; series mostly up to 38.3 µM. In outline: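 HeLa cells stably carrying EGFP interrupted by mutant beta-globin intron 2 (IVS2-705) treated 2 days at 37C with compound; 500 nM antisense PNA as control. Correct splicing read as total peak GFP intensity per well by laser-scanning cytometry.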

Assay [10] has as its target Ubiquitin carboxyl-terminal hydrolase 1 (Homo sapiens) (UniProt O94782). The assay can be described thus: Inhibitors of USP1/UAF1: Pilot qHTS (AID 504865; active = well fitted curve in the direction sought with a large enough effect; an effect the other way counts as inactive or inconclusive; also: nearly all actives have a fitted effect of over 35% in size; also: potency is read from the fitted curve at half-maximal effect;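 as to activity change, negative = inhibition: rhodamine fluorescence freed from ubiquitin-rhodamine substrate followed over time; top concentration of the series differs between compounds; % is scaled to controls: 0 for no effect and ±100 for the full control effect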). Particulars: purified USP1/UAF1, Ub-rhodamine cleavage fluorescence; series mostly up to 114 µM. The essentials: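 In 50mM HEPES pH 7.8 containing 0.5mM EDTA, 1mM TCEP, 0.1 mg/ml BSA and 0.01% Tween-20, 1nM USP1/UAF1 is exposed to compound for 15 min, then Ub-Rho (150nM final) is added and fluorescence is read over time.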

Values without a mark were called inactive. Results filed as inconclusive are left out. The source made the active and inactive calls. Unless noted, calls follow the shape of the dose curve; as a rule, active = well fitted curve in either direction with a large enough effect (not every such curve was filed as active); inconclusive = small, poorly fitted or top-dose-only effect, or another doubt; inactive = flat fitted curve, though single readings scatter. Bounds are passed on as bounds.

Sequence of Glucocorticoid receptor (Homo sapiens) (P04150 whole entry, looked up, the tested form may be a part): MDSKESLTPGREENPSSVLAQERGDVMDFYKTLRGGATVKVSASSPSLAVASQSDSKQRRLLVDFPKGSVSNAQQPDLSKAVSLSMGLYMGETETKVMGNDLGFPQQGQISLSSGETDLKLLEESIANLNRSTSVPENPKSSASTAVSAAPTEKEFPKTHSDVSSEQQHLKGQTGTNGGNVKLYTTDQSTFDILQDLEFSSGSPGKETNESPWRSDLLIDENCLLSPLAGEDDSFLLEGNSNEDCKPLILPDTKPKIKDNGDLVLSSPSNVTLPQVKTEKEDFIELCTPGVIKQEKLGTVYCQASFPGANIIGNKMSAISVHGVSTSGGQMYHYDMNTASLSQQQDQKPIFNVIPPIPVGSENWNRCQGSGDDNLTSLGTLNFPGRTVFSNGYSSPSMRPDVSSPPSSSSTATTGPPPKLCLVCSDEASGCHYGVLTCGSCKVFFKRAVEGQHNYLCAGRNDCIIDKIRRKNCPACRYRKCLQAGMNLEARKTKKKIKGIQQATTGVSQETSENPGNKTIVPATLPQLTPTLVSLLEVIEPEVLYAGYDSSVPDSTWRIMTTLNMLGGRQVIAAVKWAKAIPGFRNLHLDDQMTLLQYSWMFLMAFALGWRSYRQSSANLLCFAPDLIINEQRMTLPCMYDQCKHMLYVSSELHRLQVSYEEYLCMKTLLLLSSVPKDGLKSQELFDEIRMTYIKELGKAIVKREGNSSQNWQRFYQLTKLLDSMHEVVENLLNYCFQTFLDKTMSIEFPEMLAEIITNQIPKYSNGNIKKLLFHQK
Sequence of 3',5'-cyclic-AMP phosphodiesterase 4B (Homo sapiens) (Q07343 whole entry, looked up): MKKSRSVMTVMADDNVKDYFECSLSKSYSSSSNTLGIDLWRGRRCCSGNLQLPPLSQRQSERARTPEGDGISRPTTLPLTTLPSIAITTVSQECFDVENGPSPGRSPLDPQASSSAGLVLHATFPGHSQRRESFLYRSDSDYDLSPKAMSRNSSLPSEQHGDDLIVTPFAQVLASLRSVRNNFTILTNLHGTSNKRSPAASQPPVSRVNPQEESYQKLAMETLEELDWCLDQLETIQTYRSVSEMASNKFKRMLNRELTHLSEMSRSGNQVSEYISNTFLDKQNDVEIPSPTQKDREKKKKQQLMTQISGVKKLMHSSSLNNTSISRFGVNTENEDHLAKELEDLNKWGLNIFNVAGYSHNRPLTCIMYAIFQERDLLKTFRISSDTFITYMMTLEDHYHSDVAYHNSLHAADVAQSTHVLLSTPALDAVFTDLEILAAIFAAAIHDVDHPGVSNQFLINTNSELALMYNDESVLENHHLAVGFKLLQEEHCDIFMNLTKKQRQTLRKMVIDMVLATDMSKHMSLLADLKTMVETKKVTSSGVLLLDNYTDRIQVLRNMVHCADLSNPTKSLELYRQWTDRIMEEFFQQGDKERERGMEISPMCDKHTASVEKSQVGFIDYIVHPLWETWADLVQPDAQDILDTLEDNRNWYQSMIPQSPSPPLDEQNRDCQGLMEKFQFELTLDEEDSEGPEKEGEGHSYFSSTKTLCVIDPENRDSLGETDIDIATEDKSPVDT
Sequence of Ubiquitin carboxyl-terminal hydrolase 1 (Homo sapiens) (O94782 whole entry, looked up): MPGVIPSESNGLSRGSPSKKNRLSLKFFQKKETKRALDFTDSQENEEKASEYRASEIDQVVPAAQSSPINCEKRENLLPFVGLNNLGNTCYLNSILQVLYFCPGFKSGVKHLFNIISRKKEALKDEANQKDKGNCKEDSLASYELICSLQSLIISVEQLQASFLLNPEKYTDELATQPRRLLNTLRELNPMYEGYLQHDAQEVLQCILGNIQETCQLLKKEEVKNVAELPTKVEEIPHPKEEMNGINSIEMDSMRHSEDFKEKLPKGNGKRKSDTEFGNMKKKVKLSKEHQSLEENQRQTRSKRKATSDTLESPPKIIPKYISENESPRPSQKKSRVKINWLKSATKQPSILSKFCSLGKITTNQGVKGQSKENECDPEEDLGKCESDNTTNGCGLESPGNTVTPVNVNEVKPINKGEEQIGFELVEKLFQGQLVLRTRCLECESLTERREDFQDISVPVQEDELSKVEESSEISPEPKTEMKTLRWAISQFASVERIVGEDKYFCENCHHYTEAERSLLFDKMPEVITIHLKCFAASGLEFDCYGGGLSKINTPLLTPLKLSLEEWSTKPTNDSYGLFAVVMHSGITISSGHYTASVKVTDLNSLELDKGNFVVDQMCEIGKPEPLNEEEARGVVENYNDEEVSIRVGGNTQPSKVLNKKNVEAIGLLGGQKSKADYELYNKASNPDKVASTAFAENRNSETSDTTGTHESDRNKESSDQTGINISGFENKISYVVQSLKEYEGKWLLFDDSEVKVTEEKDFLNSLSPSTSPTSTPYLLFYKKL

As for `c1ccc2c[n+](CCCC[n+]3ccc4ccccc4c3)ccc2c1`, the Potency is over 11.4 µM in [1], over 46 µM in [4] and over 9.22 µM in assay [5]. In addition, the activity change, negative = inhibition in assay [2] was 9.12%. Further, the activity, negative = inhibition in assay [3] was -5.69%. In addition, the Potency entry in assay [6] and in assay [7] was “inactive” each time.
`CC(=O)Nc1ccc2c(c1)/C(=C/c1ccc([N+](C)(C)C)cc1)c1ccccc1-2`: the Potency in assay [1] is 9.02 µM (active); in [4], over 46 µM; in [5], over 9.22 µM. Further, the activity change, negative = inhibition in assay [2] is -9.13%. Besides, the activity, negative = inhibition in assay [3] was 4.17%. Besides, the Potency result in [6] and in [7] was “inactive” each time.
Regarding `CN(C)Cc1cc(C(=O)O)cc(CN(C)C)c1O`, the Potency was over 11.4 µM in assay [1], over 46 µM in assay [4] and over 9.22 µM in assay [5]. For the same compound, in assay [2], the activity change, negative = inhibition is 4.91%. Also, in assay [3], the activity, negative = inhibition was -1.77%. For the same compound, the Potency entry in assay [6] and in assay [7] was “inactive” each time.
For the compound `CN1CCC[C@H](C(=O)OCC(=O)[C@]2(O)CC[C@@H]3[C@H]4CCC5=CC(=O)CC[C@@]5(C)[C@H]4[C@@H](O)C[C@]32C)C1`, the Potency in assay [1] was over 11.4 µM; in assay [4] it was 0.135 µM (active); in assay [5] it was over 9.22 µM. In [2], the activity change, negative = inhibition is 11%. In addition, in [3], the activity, negative = inhibition is -2.61%. Besides, the Potency entry in assay [6] and in assay [7] was “inactive” throughout.
Consider `COc1ccc(CNc2nc(-c3ccccc3OC)nc3ccccc23)c(OC)c1`, for which the Potency in [1] is over 11.4 µM; in [4], over 46 µM; in [5] it was over 46 µM; in assay [10], 20 µM (active). For the same compound, the activity change, negative = inhibition in assay [2] is -13.6%. For the same compound, the activity, negative = inhibition in [3] is 16.1%. Also, the Potency entry in assay [6] and in assay [7] was “inactive” each time. The compound was called inactive in assay [8] and in assay [9].
`O=C(O)c1ccc(N[C@H](c2ccccc2)c2ccc3cccnc3c2O)cc1`: the Potency in assay [1] was over 11.4 µM; in assay [4], over 46 µM; in assay [5], over 9.22 µM. For the same compound, in assay [2], the activity change, negative = inhibition is -0.822%. In addition, in assay [3], the activity, negative = inhibition was -17%. In addition, the Potency entry in assay [6] and in assay [7] was “inactive” in each case.
For the compound `Oc1cc(O)c2c(c1)O[C@H](c1ccc(O)c(O)c1)[C@@H](O)[C@@H]2c1c(O)cc(O)c2c1O[C@@H](c1ccc(O)c(O)c1)[C@H](O)C2`, the Potency was over 11.4 µM in assay [1], over 46 µM in assay [4] and over 9.22 µM in assay [5]. Also, the activity change, negative = inhibition in assay [2] is 16.5%. In assay [3], the activity, negative = inhibition is -2.56%. Besides, the Potency entry in [6] and in [7] was “inactive” throughout.
Turning to `CN1CCN(c2ncc3nc(CCc4ccccc4)c(=O)n(CCC#N)c3n2)CC1`, the Potency in assay [1] is over 11.4 µM; in assay [4] it was over 9.22 µM; in assay [5] it was over 46 µM. Moreover, the activity change, negative = inhibition in assay [2] is -1.24%. Also, the activity, negative = inhibition in [3] is -3.93%. The Potency entry in [6] and in assay [7] was “inactive” throughout.
Regarding `COc1ccccc1-c1nc(NCCc2cnc[nH]2)c2ccccc2n1`, the Potency in assay [1] was over 11.4 µM; in assay [4], over 46 µM; in assay [5] it was over 46 µM. The activity change, negative = inhibition in assay [2] is 17.1%. Further, the activity, negative = inhibition in [3] was 22.8%. Further, the Potency result in [6], in assay [7] and in assay [10] was “inactive” in each case.
